In PubChem BioAssay (EPA / NIEHS) one finds outcome and AC50 data, which are given here for 40 compounds.

A word on the AC50: it is the concentration giving half of the maximal activity seen.

Values joined by “and” are separate entries in the source; they are usually repeats but may differ in a detail not shown here. Equal values may be shown once. Active and inactive are the calls of the source. The calls were made as follows: active = hit-call score of the fitted dose curve at least 0.9, where 1 is the maximum; inactive = score below 0.9.

The nature of the assay: BSK_BF4T_SRB: Viability Assessment in the BioMAP Diversity Plus: BF4T Assay (AID 2284274). The settings on record: primary human bronchial epithelial cells with fibroblasts. How it is done: BSK_BF4T is a cell-based, multiplexed-readout assay that uses bronchial epithelial cells and dermal fibroblasts, a human vascular primary cell, with measurements taken at 24 hours after chemical dosing in a microplate: 96-well plate.BSK_BF4T_SRB is an assay component measured in the BSK_BF4T assay. It measures 0.1% sulforhodamine related to cell death using Sulforhodamine staining technology.Data from the assay component BSK_BF4T_SRB was analyzed at the endpoint, BSK_BF4T_SRB, in the positive analysis fitting direction relative to DMSO as the negative control and baseline of activity. Using a type of viability reporter, gain or loss-of-signal activity can be used to understand protein changes. To generalize the intended target to other relatable targets, this assay endpoint is annotated to the 'cell morphology' intended target family, where the subfamily is 'cell conformation'.
The levels of cell surface (or secreted, indicated by the prefix "s") biomarker endpoints were measured by ELISA. Overt cytotoxicity to cells in confluent adherent cultures (all systems other than the BT system) was assessed by measuring total protein levels using sulforhodamine B (SRB) staining in parallel cultures at the time of biomarker measurements, indicated as SRB endpoints. For proliferation assays for adherent cell types, individual cell types are cultured at sub-confluence and relative cell numbers quantified by SRB staining at time points optimized for each system (48 h: 3C and CASM3C systems; 72 h: BT and HDF3CGF systems; 96 h: SAg system). SRB was performed by staining cells with 0.1% SRB after fixation with 10% TCA and reading wells at 560 nm.Viability and proliferation of PBMC (T cells) was quantified by Alamar Blue reduction for the SAg and BT systems. For PBMC viability (referred to as PBMC Cytotoxicity within the assay endpoint names), cells were plated (75,000/well in a 96-well plate) and then chemical samples added for 1 h before addition of activators, SEB and TSST-1 (20 ng/mL final concentration each). Cells were incubated for 90 h. Then, Alamar Blue (20 uL/well) (Invitrogen, Cat DAL1100) was added for 6 h, and the plates were read with a fluorescence microplate reader at 546/580 nm (excitation/emission). For PBMC proliferation, cells were plated and activated as above but incubated for only 16 h prior to addition of Alamar Blue. Plates were read after 6 h.
As for `OCC(F)(F)C(F)(F)C(F)(F)C(F)(F)C(F)(F)C(F)(F)CO`, the outcome was inactive. Take `OCC(O)CC(F)(F)C(F)(F)C(F)(F)C(F)(F)F` (stereo not given): the outcome was inactive. The same measure, in the same setting: next, `CNS(=O)(=O)C(F)(F)C(F)(F)C(F)(F)C(F)(F)C(F)(F)C(F)(F)C(F)(F)C(F)(F)F`: “inactive”; `NC(O)(C(F)(F)F)C(F)(F)F`: “inactive”. For `O=C(O)C(F)(F)C(F)(F)C(F)(F)OC(F)(C(F)(F)F)C(F)(F)F`, the outcome was inactive. Consider `C=C(C)C(=O)OCC(F)(F)C(F)(F)C(F)(F)C(F)F`, for which the result was inactive. As to `FC(F)(F)C(F)(F)C(F)(F)C(F)(F)C(F)(F)C(F)(F)CC[Si](Cl)(Cl)Cl`, the outcome was inactive.

As for `OCC(F)(F)C(F)(F)C(F)(F)CO`, the result was inactive.

Take `O=S(=O)(OCC(F)(F)F)C(F)(F)C(F)(F)C(F)(F)C(F)(F)F`: the outcome was inactive. On the same count and under the same terms, next, `NC(=O)C(F)(F)C(F)(F)C(F)(F)C(F)F`: “inactive”. The same measure, in the same setting: next, `C=CC(=O)OCCC(F)(F)C(F)(F)C(F)(F)C(F)(F)F`: “inactive”.

Turning to `O=S(=O)(O)CCC(F)(F)C(F)(F)C(F)(F)C(F)(F)C(F)(F)C(F)(F)C(F)(F)C(F)(F)F`, the result was inactive. The same measure, in the same setting: the result for `FC(F)(F)C(F)(F)C(F)(F)CC1CO1` (stereo not given) reads “inactive”; that for `O=C(O)C(F)(F)C(F)(F)C(F)(F)C(F)(F)C(F)(F)C(F)(F)C(F)F`, “inactive”; that for `O=C(Cl)C(F)(F)C(F)(F)C(F)(F)C(F)(F)C(F)(F)C(F)(F)F`, “inactive”. Same read-out and setting: next, `NC(=O)C(F)(F)C(F)(F)C(F)(F)C(F)(F)C(F)(F)C(F)(F)C(F)(F)F`: “inactive”. Regarding `OCC(F)(F)C(F)(F)C(F)(F)C(F)(F)C(F)(F)C(F)(F)C(F)(F)C(F)(F)CO`, the AC50 was 26.2 µM (active) and 30 µM (active).

For the compound `O=C(O)CCC(F)(F)C(F)(F)C(F)(F)C(F)(F)C(F)(F)C(F)(F)C(F)(F)F`, the result was inactive. The same measure, in the same setting: next, `NC(=O)C(F)(F)C(F)(F)C(F)(F)C(F)(F)C(N)=O`: “inactive”. Still for that read-out and setting: the result for `C=CC(=O)OCC(F)(F)C(F)(F)C(F)(F)C(F)(F)C(F)(F)C(F)(F)C(F)(F)C(F)F` reads “inactive”; that for `NCC(F)(F)C(F)(F)C(F)(F)C(F)(F)C(F)(F)C(F)(F)C(F)(F)C(F)(F)F`, “inactive”. Take `O=S(=O)(Cl)C(F)(F)C(F)(F)C(F)(F)C(F)(F)C(F)(F)C(F)(F)C(F)(F)C(F)(F)F`: the concentration at half-maximal activity (AC50) was 50.8 µM (active) and 46.8 µM (active). Turning to `COC(F)(C(F)F)C(F)(F)F` (stereo not given), the outcome was inactive. Still for that read-out and setting: next, `OCCCCC(F)(F)C(F)(F)C(F)(F)C(F)(F)F`: “inactive”; `O=C(O)C(F)(F)OC(F)(F)C(F)(F)OC(F)(F)C(F)(F)OC(F)(F)F`: “inactive”; `OCC(O)CC(F)(F)C(F)(F)C(F)(F)C(F)(F)C(F)(F)C(F)(F)C(F)(F)C(F)(F)F` (stereo not given): “inactive”. Same read-out and setting: the result for `CN(C(=O)C(F)(F)C(F)(F)C(F)(F)F)[Si](C)(C)C` reads “inactive”. Same read-out and setting: next, `CO[Si](C)(CCC(F)(F)C(F)(F)C(F)(F)C(F)(F)C(F)(F)C(F)(F)F)OC`: “inactive”. As to `NS(=O)(=O)C(F)(F)C(F)(F)C(F)(F)C(F)(F)C(F)(F)C(F)(F)F`, the outcome was inactive. For `NC(=O)C(F)(F)C(F)(F)C(F)(F)F`, the result was inactive. As to `OC(O)C(F)(F)C(F)(F)F`, the result was inactive. As to `CCN(CCO)S(=O)(=O)C(F)(F)C(F)(F)C(F)(F)C(F)(F)C(F)(F)C(F)(F)C(F)(F)C(F)(F)F`, the result was inactive. On the same count and under the same terms, next, `O=C(Cl)C(F)(F)C(F)(F)C(F)(F)C(F)(F)C(F)(F)C(F)(F)C(F)(F)F`: “inactive”; `C[Si](Cl)(Cl)CCC(F)(F)C(F)(F)C(F)(F)C(F)(F)C(F)(F)C(F)(F)F`: “inactive”.

As for `O=C(O)CCC(F)(F)C(F)(F)C(F)(F)F`, the outcome was inactive. With `C=CC(=O)OCC(F)(F)C(F)(F)C(F)(F)COC(=O)C=C`, the AC50 was 43.4 µM (active) and 47.1 µM (active). On to `O=S(=O)(O)CCC(F)(F)C(F)(F)C(F)(F)C(F)(F)F`, for which the outcome was inactive. Same read-out and setting: the result for `NCC(F)(F)C(F)(F)C(F)(F)C(F)(F)C(F)(F)C(F)(F)F` reads “inactive”; that for `FC(F)(F)C(F)(F)C(F)(F)C(F)(F)C(F)(F)C(F)(F)C(F)(F)CCI`, “inactive”.

In the case of `CCOC(=O)CC(=O)C(F)(F)C(F)(F)F`, the outcome was inactive.
